Source: PubChem BioAssay (National Center for Advancing Translational Sciences (NCATS))
A selection: hits, their analogues and other compounds. The true share with any hit is near 7.9%.
HCV inhibitor = HCV inhibition; Huh7.5.1 HCVcc-Cre infection, luciferase reporter, 44 h; Potency, µM (top dose mostly 41.8 µM), usual class: inhibitors; 340,000 tested, 3.4% active; active means well fitted inhibition curve with a large enough effect; inconclusive means small, poorly fitted or top-dose-only effect, or another doubt; inactive means no such curve, though single readings can be large or run the other way
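Seed cells (1,000/well) for 4 h; treat with compound and infect with HCVcc-Cre, moi about 0.5. Incubate 44 h, then detect luciferase activity.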
LASV entry inh = Lassa virus entry inhibition; 300,000 tested, 1.2% active; AID 540256; Potency, µM (titrated, usually from 37.9 µM), usual class: inhibitors; Lassa virus pseudotype entry inhibition, cell reporter; calls by dose curve; tested in HEK293 cells; further: nearly all actives have a fitted effect of over 50% in size
FMDV antiviral = blocks foot and mouth disease virus; 410,000 tested, 1.2% active; FMDV antiviral cell-based qHTS; Potency, µM (doses to about 57.9 µM), hits mostly inhibitors; calls by dose curve; tested in HEK293T cells; further: read-out not given here; nearly all actives have a fitted effect of over 45% in size
HCMV inh = human cytomegalovirus inhibition. 410,000 tested, 4.5% active. HFF cells, HCMV-luciferase reporter, 72 h; stronger effect = lower value. AID 1259415. activity change, negative = inhibition, % at 57.5 µM; in the data active means activity change below about -60%; inconclusive means no clear call, values can overlap the other calls; inactive means above about -39%
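Steps: HFFs plated, 16 h 37C; compounds added; HCMV-luciferase added to MOI 1 PFU/cell; 72 h 37C; OneGlo reagent, 5 min room temperature; luminescence read, normalized to controls.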
Marburg entry inh = inhibitors of Marburg virus binding or cell entry; Potency, µM (titrated, usually from 37.8 µM), usual class: inhibitors; 300,000 tested, 1.8% active; AID 540276; Marburg virus pseudotyped entry inhibition, cell reporter; calls by dose curve; tested in HEK293 cells
Of the large screens only hits and unclear results are named; the others gave an inactive call; ! = a repeat was not active.

CC(c1ccccc1)N(NC(=O)C(O)(c1ccccc1)c1ccccc1)C(=O)c1ccccc1 (stereo not drawn)	HCV inhibitor inconclusive, HCMV inh -74, Marburg entry inh inconclusive
O=C(CCn1nc(-c2ccc(Cl)cc2)c2ccccc2c1=O)Nc1ccc(OC(F)(F)F)cc1	none (no result: HCV inhibitor)
CCC1CN(CCNC(=O)c2cccc3nccnc23)Cc2cc(OC)ccc2O1 (stereo not drawn)	none (no result: HCV inhibitor, LASV entry inh, HCMV inh, Marburg entry inh)
CCc1nc2cc(C(=O)N[C@H]3CCCCNC3=O)cc(NC(=O)c3ccccc3OC)c2n1C	none (no result: HCV inhibitor, LASV entry inh, HCMV inh, Marburg entry inh)
O=c1oc2ccc(Br)cc2cc1-c1csc(-c2ccccc2)n1	LASV entry inh inconclusive (no result: HCV inhibitor, Marburg entry inh)
C=CCn1c(SC(C)C(N)=O)nc2sc(CC)cc2c1=O (stereo not drawn)	none
CCCc1cc(NCc2ccccn2)n2nc(C)c(-c3ccccc3)c2n1	HCV inhibitor inconclusive, LASV entry inh inconclusive, HCMV inh -95, Marburg entry inh inconclusive
COC(=O)c1sc2nc(C)nc(SCC(=O)Nc3sccc3C(N)=O)c2c1C	HCV inhibitor 11.2µM, FMDV antiviral inconclusive, HCMV inh inconclusive (no result: LASV entry inh, Marburg entry inh)
O=C(NCc1nnc2n1CCN(Cc1cc3c(cc1Cl)OCO3)CC2)c1cccc(F)c1	none (no result: HCV inhibitor, LASV entry inh, HCMV inh, Marburg entry inh)
CC(=O)Nc1ccc(C=C(C(C)=O)C(C)=O)cc1	FMDV antiviral 31.6µM
CN1CCN(CC/C=C2/c3ccccc3Sc3ccc(S(=O)(=O)N(C)C)cc32)CC1	HCV inhibitor inconclusive, Marburg entry inh 3.98µM! (no result: LASV entry inh)
O=C(Nc1cccnc1)c1ccc([N+](=O)[O-])o1	HCV inhibitor inconclusive (no result: LASV entry inh, Marburg entry inh)
COc1cc(CN2C(=O)CC[C@@H]3CN(Cc4ccccn4)CC[C@@H]32)cc(OC)c1OC	none (no result: HCV inhibitor, LASV entry inh, HCMV inh, Marburg entry inh)
Cc1ccc(S(=O)(=O)c2c(Nc3cc(F)ccc3F)sc(C(=O)c3ccc(F)cc3)c2N)cc1	LASV entry inh inconclusive, FMDV antiviral inconclusive, HCMV inh -65, Marburg entry inh inconclusive (no result: HCV inhibitor)
O=C(/C(=C\c1ccccc1)c1nc2ccccc2[nH]1)c1ccc(Cl)cc1	HCV inhibitor inconclusive, LASV entry inh inconclusive, FMDV antiviral inconclusive, HCMV inh -87.2, Marburg entry inh inconclusive
CCCCc1ccc(-n2nc3cc(C)c(NC(=O)Cc4ccccc4)cc3n2)cc1	none (no result: HCV inhibitor)
C=CCSc1nsc(NC(=O)Nc2ccc(F)cc2)n1	HCV inhibitor 22.4µM, LASV entry inh inconclusive, HCMV inh -103.5, Marburg entry inh inconclusive
COC(=O)Nc1ccc(S(=O)(=O)N2CCCc3cccc(O)c32)cc1	HCV inhibitor 11.2µM (no result: LASV entry inh, Marburg entry inh)
Cc1c(C(=O)NCc2cccc([N+](=O)[O-])c2)sc(=O)n1Cc1cccc(F)c1	HCMV inh -61 (no result: HCV inhibitor, LASV entry inh, Marburg entry inh)
CN1C(C(=O)Nc2cccc(O)c2)=CC(c2ccco2)=NS1(=O)=O	HCMV inh -63.5!, Marburg entry inh inconclusive
Cc1ccc2nc(Cl)c3cc(C(=O)NCCCN4CCCC4)sc3c2c1	HCV inhibitor 8.91µM, Marburg entry inh 10µM
CCC(Cc1ccccc1)NS(=O)(=O)c1ccc2c(c1)NC(=O)C(C)S2 (stereo not drawn)	HCV inhibitor inconclusive, HCMV inh -86.4 (no result: LASV entry inh, Marburg entry inh)
COC(=O)C(NC(=O)c1ccco1)(Nc1cc(C)ccn1)C(F)(F)F (stereo not drawn)	Marburg entry inh inconclusive
CS(=O)(=O)NCC(c1ccco1)N1CCN(c2ccccc2)CC1 (stereo not drawn)	none (no result: HCV inhibitor, Marburg entry inh)
Cc1nn(-c2ccccc2)c(C)c1NC(=O)COc1ccc(F)cc1Cl	HCV inhibitor inconclusive, FMDV antiviral 20µM, HCMV inh inconclusive, Marburg entry inh inconclusive
Cc1ccc(Cc2nc3ccccc3nc2SCC(=O)NCc2ccc(F)cc2)cc1	none (no result: HCV inhibitor, Marburg entry inh)
O=C(NCc1ccccc1C(F)(F)F)c1cccc2c1C(=O)c1ccc(N3CCC(N4CCCCC4)CC3)cc1S2(=O)=O	HCMV inh -99.8 (no result: HCV inhibitor, LASV entry inh, Marburg entry inh)
Cc1ccc2c(c1)nnn2C1CCN(CC(=O)N2c3ccccc3CC2C)CC1 (stereo not drawn)	FMDV antiviral inconclusive, HCMV inh -76
CC(C)C[C@H]1CNC(=S)N1C[C@H]1CCCN1C[C@H](Cc1ccc(O)cc1)N1C[C@H](Cc2ccc(O)cc2)N(CC2CCCCCC2)C1=S	HCMV inh -83 (no result: HCV inhibitor, LASV entry inh, Marburg entry inh)
COc1cc2c(cc1NC(=O)CSc1ccc(Cl)cc1)oc1ccccc12	HCV inhibitor 10µM
Brc1ccc(/C=N/Nc2nc3ccccc3o2)cc1	none (no result: LASV entry inh, Marburg entry inh)
O=C(CSc1nc2ccccc2nc1Cc1ccc(F)cc1)Nc1ccc2c(c1)OCO2	HCMV inh inconclusive (no result: HCV inhibitor, Marburg entry inh)
CN(C)c1ccccc1C(=O)c1ccccc1N(C)C	HCV inhibitor 4µM, Marburg entry inh inconclusive
Oc1ccccc1/C=N/Nc1nc2ccccc2o1	HCV inhibitor inconclusive, LASV entry inh inconclusive, HCMV inh active, Marburg entry inh inconclusive
CCOC(=O)c1c(NC(=O)CS(=O)(=O)c2ccc(C)cc2)sc2c1CCCCC2	HCMV inh inconclusive (no result: HCV inhibitor, Marburg entry inh)
CC1CN(C(=O)c2ccc(CNS(=O)(=O)c3cccc(C(F)(F)F)c3)cc2)CC(C)O1 (stereo not drawn)	HCV inhibitor inconclusive, Marburg entry inh 12.6µM
Cc1cc(C)cc(N2C(=O)NC(=O)/C(=C\c3cccn3-c3ccccc3)C2=O)c1	HCV inhibitor inconclusive, LASV entry inh inconclusive, FMDV antiviral 35.5µM, Marburg entry inh inconclusive
Cc1cc(C2=NNC(=NC3CC3)SC2)c(C)n1-c1ccccc1	HCV inhibitor inconclusive, FMDV antiviral 0.1µM, HCMV inh -77.0 (no result: LASV entry inh, Marburg entry inh)
COc1cc(C(=O)OCc2cc(=O)n3nc(C4CCCCC4)sc3n2)cc(OC)c1OC	FMDV antiviral inconclusive (no result: HCV inhibitor, Marburg entry inh)
Cc1cccc(Cn2c(SCc3ccc(C(=O)NCc4ccccc4F)cc3)nc3ccncc32)c1	Marburg entry inh inconclusive (no result: HCV inhibitor, LASV entry inh)
COC(=O)C1=C(C)NC(C)=C(C(=O)OCCN(C)Cc2ccccc2)C1c1cccc([N+](=O)[O-])c1 (stereo not drawn)	LASV entry inh 7.3µM!, FMDV antiviral inconclusive, Marburg entry inh 16µM
Cc1ccc(S(=O)(=O)C(c2ccccc2)c2c(C)noc2C)cc1 (stereo not drawn)	HCMV inh -72, Marburg entry inh 0.63µM
CCOc1ccc(/C=C/C(=O)Oc2ccccc2)cc1	Marburg entry inh inconclusive
Cn1nnnc1SCSc1nnnn1C	none
Cc1ccc(S(=O)(=O)N2CCC(C(=O)OCC(=O)N(C)Cc3ccccc3)CC2)cc1C	FMDV antiviral inconclusive
Cc1nn2c(NCc3ccccn3)cc(C(C)C)nc2c1-c1ccccc1	HCV inhibitor 4µM, HCMV inh -98 (no result: LASV entry inh, Marburg entry inh)
COc1cccc(C(C(=O)NC2CCCCC2)N(C(=O)c2cccs2)c2ccc3c(c2)OCO3)c1 (stereo not drawn)	HCV inhibitor inconclusive, LASV entry inh inconclusive, HCMV inh -83
COc1ccccc1NC(=S)Nc1cccc2cnccc12	HCV inhibitor 10µM, FMDV antiviral inconclusive, HCMV inh -79.3, Marburg entry inh inconclusive
Cc1cccc(NC2=NC(C)(C)N=C(N)N2)c1	HCV inhibitor inconclusive, LASV entry inh inconclusive, HCMV inh -98.2, Marburg entry inh inconclusive
CCCC(=O)NC(c1ccc(OC)cc1)c1c(O)ccc2ccccc12 (stereo not drawn)	HCV inhibitor inconclusive, LASV entry inh inconclusive, Marburg entry inh inconclusive
